Shown are actives, neighbours in structure and some others; about 1.4% of the full set was active somewhere.
RXFP1 ag: activates the human relaxin receptor RXFP1; AID 2676; Potency, µM (series often up to 57.5 µM), actives largely listed as activators; HEK293T-RXFP1 cAMP TR-FRET, 30 min; response scale: percent of porcine relaxin response, buffer zero; Q9HBX9; 370,000 compounds, 0.3% hits; further: nearly all actives have a fitted effect of over 60% in size
Target sequence (Q9HBX9 whole entry, looked up): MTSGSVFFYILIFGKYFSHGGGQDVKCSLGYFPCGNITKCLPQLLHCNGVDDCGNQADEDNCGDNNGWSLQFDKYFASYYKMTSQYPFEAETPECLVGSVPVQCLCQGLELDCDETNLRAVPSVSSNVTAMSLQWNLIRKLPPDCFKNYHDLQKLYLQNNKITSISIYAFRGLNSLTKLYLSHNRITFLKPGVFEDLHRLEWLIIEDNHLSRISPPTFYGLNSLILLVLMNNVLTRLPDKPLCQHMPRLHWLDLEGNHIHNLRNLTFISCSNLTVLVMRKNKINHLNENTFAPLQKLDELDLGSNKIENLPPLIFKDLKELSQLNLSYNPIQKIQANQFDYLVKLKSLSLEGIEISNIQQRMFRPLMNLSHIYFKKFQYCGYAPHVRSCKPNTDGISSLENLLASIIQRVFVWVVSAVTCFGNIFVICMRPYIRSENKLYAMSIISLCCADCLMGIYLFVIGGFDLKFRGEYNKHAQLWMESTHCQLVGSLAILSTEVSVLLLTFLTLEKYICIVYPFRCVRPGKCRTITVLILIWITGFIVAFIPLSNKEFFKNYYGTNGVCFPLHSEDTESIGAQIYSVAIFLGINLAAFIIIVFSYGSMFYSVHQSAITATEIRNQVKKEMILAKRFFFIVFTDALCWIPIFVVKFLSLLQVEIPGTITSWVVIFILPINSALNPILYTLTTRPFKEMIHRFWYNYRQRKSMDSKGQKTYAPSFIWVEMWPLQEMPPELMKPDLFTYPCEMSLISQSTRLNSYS
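HEK293T cells stably expressing RXFP1 were pretreated with the PDE4 inhibitor Ro 20174, exposed to compounds for 30 min at 37C, lysed, and cAMP was read by TR-FRET. Data normalized to buffer (basal) and 29 nM porcine relaxin (100%).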
Glioma ERSR ind: induces the endoplasmic reticulum stress response in human glioma cells; U87-MG GRP78 promoter luciferase reporter, 16 h; Potency, µM, most hits filed as activators; 420,000 compounds, 0.02% hits; further: series mostly up to about 76 µM; nearly all actives have a fitted effect of over 35% in size
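Stably transfected U87-MG human glioma cells carrying a GRP78-based luminescent sensor were seeded at 1000 cells/well, pin-dosed with compounds and incubated 16 h. Luciferase reagent was then added, and end-point luminescence was read after 10 min at room temperature.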
KCNH2 3.1 inh: inhibitors of human KCNH2 3.1 potassium channel isoform; U2OS KCNH2 3.1, thallium flux FluxOr; hits give low values; activity change, % (tested at about 1.8 µM); 340,000 compounds, 0.95% hits; AID 720553;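 active means maximum activity change below -70%; inconclusive means maximum activity change from -70% to -50%; inactive means maximum activity change above -50%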;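 further: thallium influx rate constant from kinetic fluorescence after stimulation buffer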
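Steps: virus added to U2OS suspension (4 h, RT, dark); medium with 10% FBS added, cells plated, 37 C overnight; FluxOr/Red40 loading buffer 45 min RT; stimulation buffer, 2 min kinetic read; rate constant normalized.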
RXFP1 antag: RXFP1 (human) relaxin receptor antagonism. Q9HBX9. HEK293-RXFP1, relaxin-stimulated cAMP HTRF, 30 min; hits give low values. activity change, negative = inhibition, % at 57.5 µM. 350,000 compounds, 0.59% hits. AID 1259400;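 active means activity change of -60% or lower, but not beyond a set lower limit; inconclusive means change between -60% and -40%, or beyond the set limit; inactive means change above -40%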
PTHR1 agonist: agonists of human PTHR1 parathyroid hormone receptor; Q03431; HEK293 GP2 PTHR1 cells, GloSensor cAMP luminescence, 1 h; Potency, µM (highest dose often 115 µM), usual class: activators; 410,000 compounds, 0.075% hits; further: nearly all actives have a fitted effect of over 55% in size
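HEK-293-derived GP2 cells expressing PTHR1 and a GloSensor cAMP reporter, 3,000/well, plated overnight, given luciferin plus IBMX (each 0.5 mM as added) for 1 h at 37 °C, then compound for 1 h at 37 °C. Luminescence was read after 15 min at room temperature.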
KCNH2 WT inh: inhibitors of human wildtype KCNH2 potassium channel; activity change, % at 1.84 µM; 340,000 compounds, 0.37% hits; AID 720551; Q12809; U2OS, BacMam KCNH2, thallium flux FluxOr; hits give low values;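 active means maximum activity change below -70%; inconclusive means maximum activity change between -70% and -50%; inactive means maximum activity change above -50%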
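U2OS cells were transduced with wild-type KCNH2 virus (2.03 x 10^8 / mL) for 4 h at room temperature, then cultured overnight at 37 C. Thallium flux was read with FluxOr dye. Rate constants were normalized to DMSO controls.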
Each line names hits and unclear results; the compound was inactive in the other large screens; ! = not confirmed by another sample. Unless noted, the call rests on the fitted dose curve; in most records, active means well fitted curve in the direction sought with a large enough effect; inconclusive means small, poorly fitted or top-dose-only effect, or another doubt; inactive means no such curve, though single readings can be large; an effect the other way counts as inactive or inconclusive.

O=C(NN1C(=O)C2C3C=CC(C3)C2C1=O)c1cccc(Cl)c1 (stereo unspecified)	KCNH2 WT inh -78.0
CC(Oc1cccnc1[N+](=O)[O-])C(=O)Nc1cccc(Cl)c1 (stereo unspecified)	RXFP1 antag -97
COc1ccc(CN2CCOc3ccc(C(O)c4cccnc4)cc3C2)cc1 (stereo unspecified)	none (no result: RXFP1 ag, KCNH2 3.1 inh, RXFP1 antag, PTHR1 agonist, KCNH2 WT inh)
CC(C)(C)OC(=O)N1CCC(c2c(C(=O)O)cnn2-c2ccc(F)cc2F)CC1	none (no result: KCNH2 3.1 inh, KCNH2 WT inh)
NS(=O)(=O)c1ccc(CNC(=O)c2cc(-c3cccnc3)nc3ccc(Br)cc23)cc1	RXFP1 ag inconclusive
Cn1nc(C(F)(F)F)c(-c2ccccc2)c1NC(=O)c1ccco1	none
Cc1ccc(C(C)C)c(OCC(O)CN2CCc3ccccc3C2)c1 (stereo unspecified)	RXFP1 antag -80.5, KCNH2 WT inh -112.9
COc1ccc(C(=O)Nc2ccc(NC(=O)c3cccs3)c(OC)c2)cc1Cl	KCNH2 3.1 inh -83
CCOc1ccccc1N(CC(=O)Nc1cccnc1)S(C)(=O)=O	KCNH2 3.1 inh -85.9
CCc1cccc(C)c1NC(=O)COn1nnc2ccc(C(F)(F)F)cc21	none
CC(C)(C)c1ccc(OCC(=O)N(Cc2ccco2)Cc2ccccc2F)cc1	RXFP1 antag -94.9 (no result: KCNH2 3.1 inh, KCNH2 WT inh)
CC1(C)CC(=O)C2=C(C1)N(c1ccc(F)cc1)C(=O)C2(O)C(F)(F)F (stereo unspecified)	KCNH2 3.1 inh -120
Cc1[nH]c(=S)c(C#N)c(C)c1CCC#N	RXFP1 antag -119
COc1ccc(-c2[nH]ncc2CN2CCC(O)(c3ccc(Cl)cc3)CC2)cc1	KCNH2 3.1 inh -70
CSc1ccc(CN2CCN(C(=O)CC(C)C)CC2)cc1	RXFP1 antag -63
O=[N+]([O-])c1ccc(COc2ccc(CN3CCOCC3)cc2)cc1	none (no result: RXFP1 ag, RXFP1 antag)
COc1ccc(C(=O)Nc2ccc(NC(=O)c3cccs3)cc2)cc1Cl	none (no result: KCNH2 WT inh)
CNC(=O)C(=O)NCC1OCCN1S(=O)(=O)c1ccc(C)cc1 (stereo unspecified)	KCNH2 WT inh -207
Cc1c(NC(=O)c2cccc(-c3cc4ccccc4oc3=O)c2)cccc1-c1nc2ncccc2o1	KCNH2 3.1 inh -96
COc1ccc(CCNC(=O)C2CC3Cn4c(nc5cc(Cl)c(Cl)cc54)C3N2C)cc1 (stereo unspecified)	KCNH2 WT inh -252 (no result: RXFP1 antag)
CCCN1C(=O)/C(=C/C=C2\N(CC)c3ccccc3C2(C)C)SC1=S	KCNH2 WT inh -90.8
COC(=O)[C@@]12CCCCN1[C@H](c1ccc(-c3ccc(OC)cc3)c(OC)c1)[C@@H]1C(=O)N(C)C(=O)[C@@H]12	none (no result: RXFP1 antag)
CCCN1C(=O)/C(=C\C=C2/Sc3ccccc3N2CCO)SC1=S	KCNH2 3.1 inh -80.9
CCN1CCN(C(c2cccs2)C(C)NS(=O)(=O)c2ccc(C)cc2)CC1 (stereo unspecified)	KCNH2 3.1 inh -76 (no result: KCNH2 WT inh)
Nn1c(SCc2cccc(Br)c2)nnc1-c1cccnc1	KCNH2 3.1 inh -98.9
CCC(=O)N(C)/C=C1\Sc2ccccc2C1=O	KCNH2 WT inh -102
O=C(c1ccsc1)N1CCCC(Nc2ccc(F)c(F)c2)C1 (stereo unspecified)	none
O=C(Nc1ccnn1C1CCN(C2CCC2)CC1)c1ccccc1	none
CCOC(=O)c1c(N)c2cc([N+](=O)[O-])ccc2n1C	KCNH2 3.1 inh -97
CO/N=C/c1ccc(N2CCN(C(=O)c3cccc(C(F)(F)F)c3)CC2)c([N+](=O)[O-])c1	KCNH2 WT inh -243
O=C(NC1CCCCCC1)c1ccc(CS(=O)(=O)Cc2ccc(F)cc2)o1	none
O=C1Nc2ccc(Br)cc2/C1=C/C(=O)c1ccccc1	RXFP1 antag -82 (no result: RXFP1 ag)
CCOc1cc(S(=O)(=O)N2CC=C(c3ccc(F)cc3)CC2)c(OCC)cc1-n1cnnn1	KCNH2 3.1 inh -82.4, KCNH2 WT inh -101.6
CCC(=O)NCCC(c1ccco1)c1ccccc1OC (stereo unspecified)	none
COc1ccc(-c2noc(CCC(=O)NCCc3ccccc3)n2)cc1	none
Cc1ccc(/C(=C\CN2CCCC2)c2cccc(/C=C/C(=O)O)n2)cc1	none (no result: RXFP1 ag, KCNH2 3.1 inh, RXFP1 antag, PTHR1 agonist, KCNH2 WT inh)
CCN1CCN(Cc2c(O)ccc3oc(C)c(C(=O)Nc4ccc(OC)cc4)c23)CC1	none (no result: KCNH2 3.1 inh, KCNH2 WT inh)
COc1ccc2sc(SCCCS(=O)(=O)O)[n+](CCCS(=O)(=O)[O-])c2c1	KCNH2 3.1 inh -203, KCNH2 WT inh -156 (no result: RXFP1 antag)
O=C(COC(=O)c1ccccc1-n1cnnn1)c1ccc(Br)cc1	none
Cc1ccc(P(=O)(CC(=O)O)c2ccc(C)cc2)cc1	none
Cc1ccc2nc(C)c(C(=O)N/N=C/c3ccc(C(=O)O)cc3)cc2c1	RXFP1 antag -62
Cc1nn(CC(=O)NCCCN2CCN(Cc3ccccc3)CC2)c(=O)c2cc(-c3ccccc3)nn12	none
Cc1ccc(OCC(O)CN2CCN(CC(O)COc3ccc(C)cc3)CC2)cc1 (stereo unspecified)	KCNH2 3.1 inh inconclusive
CCOC(C)OCC	none (no result: RXFP1 ag, KCNH2 3.1 inh, RXFP1 antag, PTHR1 agonist, KCNH2 WT inh)
CCOC(=O)C1CCCN(C(=O)Nc2ccccc2)C1 (stereo unspecified)	KCNH2 3.1 inh -73
CC(C)(C)c1ccc(C(=O)OCc2c(-c3ccccc3)ncc3ccccc23)cc1	none (no result: RXFP1 ag, RXFP1 antag)
CNc1nc(N)c([N+](=O)[O-])c(N2CCCCCC2)n1	none
Cc1ccc2oc(=O)n(CC(=O)N3CCOCC3)c2c1	KCNH2 WT inh -142.0
COC(=O)c1ccc2c(=O)n(CCCN3CCOCC3)c(=S)[nH]c2c1	none
Cn1c(=O)c([N+](=O)[O-])c(Cl)c2ccccc21	RXFP1 antag -80
Cc1ccc([C@H]2C[C@H](O)[C@@H](n3cc(-c4ccc(F)cc4)nn3)CN2C(=O)C2CCCCC2)cc1	none (no result: RXFP1 ag)
COc1cc(C2C(C(=O)c3cc4ccccc4o3)=C(O)C(=O)N2c2cc(C)on2)cc(OC)c1OC (stereo unspecified)	RXFP1 ag inconclusive
COc1ccc(C(=O)CN2C3=NCCCN3c3ccccc32)cc1OC	none
O=c1[nH]cnc2c1c(-c1ccccc1)cn2-c1cccc(Cl)c1	RXFP1 antag -111.9
CSCCC(NC(=O)c1ccc(Cl)c([N+](=O)[O-])c1)C(=O)N1CCN(C/C=C/c2ccccc2)CC1 (stereo unspecified)	KCNH2 3.1 inh -97.3
Cc1ccc(C)c(OCC(O)CN2CCC(Cc3ccccc3)CC2)c1 (stereo unspecified)	KCNH2 3.1 inh inconclusive, RXFP1 antag -69.6
COC(=O)c1cc(C(=O)c2cc(Cl)ccc2O)coc1=N	KCNH2 WT inh -172.0

Screening results: PubChem, National Center for Advancing Translational Sciences (NCATS)
